DT40 TDP1 no CPT: qHTS for Inhibitors of human tyrosyl-DNA phosphodiesterase 1 (TDP1): qHTS in cells in absence of CPT. actives 15% (n = 420,000). DT40 Tdp1-/- hTDP1 cells, no CPT, ATP luminescence, 48 h. Potency, µM (top dose mostly 46.2 µM), inactives show at the top dose activity change, negative = growth inhibition, hits mostly inhibitors. AID 686978, 2013; note: potency is the fitted concentration of half-maximal effect; nearly all actives have a fitted effect of over 55% in size
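Cells were dispensed at 400 per well, compounds added by pin tool, plates incubated ≥48 hr at 37 °C, then CellTiter-Glo added for 30 min at room temperature before luminescence reading. Line: DT40 Tdp1-/- complemented with hTDP1; camptothecin omitted.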
DT40 TDP1 CPT: qHTS for Inhibitors of human tyrosyl-DNA phosphodiesterase 1 (TDP1): qHTS in cells in presence of CPT. actives 12% (n = 420,000). AID 686979, 2013. chicken DT40 Tdp1-/-;hTDP1 cells + 20 nM CPT, ATP luminescence, 48 h. Potency, µM (highest dose often 46.2 µM), for the others: at the highest dose activity change, negative = growth inhibition, hits mostly inhibitors; note: potency is the fitted concentration of half-maximal effect; nearly all actives have a fitted effect of over 55% in size
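Chicken DT40 Tdp1-/- cells stably complemented with human TDP1 were seeded at 400 cells/well in medium containing 20 nM camptothecin, exposed to pin-transferred compounds, and grown at 37 °C for at least 48 hr. Viability was read as ATP luminescence.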
HT1080NT lethal: qHTS for induction of synthetic lethality in tumor cells producing 2HG: qHTS for the HT-1080-NT fibrosarcoma cell line; HT-1080-NT fibrosarcoma viability, CellTiter-Glo ATP luminescence, 48 h; Potency, µM (doses to about 46.1 µM), inactives show at the top dose activity, negative = less viability, actives largely listed as cytotoxic; actives 1.6% (n = 360,000);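 note: NT is the 2HG producing partner of a matched IDH1 knockdown line; potency is the fitted concentration of half-maximal effect; 0% = DMSO-treated cells and -100% = media-only wells without cells; nearly all actives have a fitted effect of over 55% in size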
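Viability by CellTiter-Glo luminescence after 48 h compound exposure at 37C of HT-1080-NT cells (750/well, RPMI, 5% FBS). % activity scaled between DMSO wells and medium-only wells, then curve-fitted and categorized by curve class.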
IL1B secr inh: qHTS for Inhibitors of Inflammasome Signaling: IL-1-beta AlphaLISA Primary Screen. THP-1 LPS/ATP IL-1B secretion, AlphaLISA, 16 h; hits give low values. activity change, % at 57.5 µM. actives 4.7% (n = 360,000). AID 743279, 2014; in the data active = activity change below about -50%; inconclusive = mostly about -30% to -49%
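THP-1 cells pretreated 1 hr with compounds (up to 57.5 uM final), then stimulated with LPS (250 ng/mL final) plus ATP (1.25 mM final); secreted IL-1B measured by AlphaLISA after 16 hr, decreased signal indicating inhibition.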
HT1080 IDH1KD tx: qHTS for induction of synthetic lethality in tumor cells producing 2HG: qHTS for the HT-1080-IDH1KD cell line; HT-1080 IDH1 knockdown viability, ATP luminescence, 48 h; Potency, µM (titrated, usually from 46.1 µM), inactives show at the top dose activity, negative = toxicity, usual class: cytotoxic; actives 2% (n = 360,000);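 note: potency is the fitted concentration of half-maximal effect; 0% = DMSO wells and -100% = cell-free medium wells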
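Cytotoxicity counter-line: IDH1KD HT-1080, 48 h, CellTiter-Glo. Curves classed by r2, magnitude and activity.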
Active calls of the source: *; i = inactive; ? = inconclusive; / = no result shown; [ ] = another dose, or the depositor's remark. This is a sample that favours compounds with a hit; in the whole collection about 19% have one here. Unless noted, calls come from the whole dose curve; as a rule, active = well fitted curve in the direction sought with a large enough effect; inconclusive = small, poorly fitted or top-dose-only effect, or another doubt; inactive = no such curve, though single readings can be large; an effect the other way counts as inactive or inconclusive. Unless noted, % is set by controls: 0 for no effect and ±100 for the full control effect.

SMILES | DT40 TDP1 no CPT | DT40 TDP1 CPT | HT1080NT lethal | IL1B secr inh | HT1080 IDH1KD tx
COc1cc(NC(=O)CCN2CCN(c3ccccc3F)CC2)cc(OC)c1 | -13% | 29µM* | -28% | ? | -3%[9.24 µM]
COc1ccc(OC)c2c1CCC1(C2)NC(=O)NC1=O (centres undefined) | 9% | 5% | 23% | 13 | 17%
Cc1ccccc1C(=O)N1CCC(C(=O)Nc2ccc(S(=O)(=O)N3CCCCC3)cc2)CC1 | 12µM* | 16µM* | 0% | i | -19%
Cc1ccc(CCNC(=O)CCn2c(=O)c3cccn3c3ccc(F)cc32)cc1 | 18µM* | ? | -5% | -18 | -13%
COc1ccc2c(c1)CCC/C2=N\Nc1nc(C(=O)NN)cs1 | ? | ? | -25% | / | ?
Cc1cc(NC(=O)C2CC(=O)N(c3ccccc3Cl)C2)no1 (centres undefined) | -3% | 3% | 17% | 17 | 12%
O=C(NCC1CCCO1)C(C(=O)c1ccccc1)n1ccccc1=O (centres undefined) | 10µM* | ? | -1% | 8 | 10%
O=C1c2ccccc2C(=O)c2c([N+](=O)[O-])ccc(O)c21 | 21µM* | -16% | -2% | -28 | 18%
CCN(CC)S(=O)(=O)c1ccc2c(c1)nc(SCC(=O)N1CCOCC1)n2-c1ccccc1OC | -27% | -2% | 8% | ? | 15%
CCN(CC)CCN(C(=O)c1ccc(S(=O)(=O)N(C)C2CCCCC2)cc1)c1nc2ccc(OC)cc2s1 | -5% | ? | 6% | -77* | 3%
CCOC(=O)c1c(S(=O)(=O)N2CCCC(C(=O)N3CCN(c4cccc(C)c4C)CC3)C2)c(C)n(C)c1C (centres undefined) | 9.2µM* | 7.3µM* | / | / | /
COc1ccc(C(=O)NCCNc2nc3cc(C)cc(C)c3cc2C#N)c(OC)c1 | ? | ? | 13% | 0 | 5%
Cc1cc2ccccn2c1C(=O)c1ccccc1F | ? | ? | 15µM* | 10 | ?
C[C@H](NC(=O)[C@@H]1CCCN1C(=O)[C@@H]1CCCN1)c1ccccc1 | -9% | 1% | 2% | 11 | 0%
CCc1ccc(C(=O)COC(=O)C(Cc2ccccc2)NC(=O)C2CCC(C)CC2)cc1 (centres undefined) | -23% | 1% | -12% | 0 | -2%
COc1ccc(NC(=O)c2cc3c(Cl)nc4ccccc4c3s2)cc1OC | 21µM* | ? | ? | -8 | ?
CCCCn1c(N)c(N(CCC(C)C)C(=O)c2c(C)noc2C)c(=O)[nH]c1=O | -22% | 4% | 22% | 4 | 22%
Cc1cccc(N2CN(Cc3ccco3)CNC2=S)c1 | -12% | -8% | -4% | 10 | -2%
COc1ccccc1C(=O)NCC(=O)OCC(=O)c1cccc2ccccc12 | ? | ? | 10% | 38 | 13%
O=C(Nc1cccc(Cl)c1Cl)c1ccncc1 | -10% | -11% | 3% | -51* | 8%
COc1ccc(NC(=O)c2ccc3[nH]c(C)c(C)c3c2)cc1 | -27% | ? | 4% | ? | 0%
O=C(NCCCn1ccnc1)c1ccc(Cl)s1 | 1% | -1% | -1% | 9 | -1%
Cc1sc2ncnc(NCC(O)c3ccccc3)c2c1C (centres undefined) | 4.6µM* | 7.3µM* | -9% | -26 | -5%
CCc1cccc(NC(=O)Cn2c(=O)n(CCc3ccc(OC)c(OC)c3)c(=O)c3ccccc32)c1 | -5% | -19% | / | / | /
Cc1ccc(-n2cccc2C(=O)NS(=O)(=O)c2ccc(C)cc2)cc1 | 29% | -2% | -1% | 12 | -2%
SMILES | DT40 TDP1 no CPT | DT40 TDP1 CPT | HT1080NT lethal | IL1B secr inh | HT1080 IDH1KD tx
COC(=O)C[C@H]1C=C[C@@H](NS(=O)(=O)c2ccccc2)[C@@H](CO)O1 | 2% | -2% | 9% | -7 | 9%
CC(C)C[C@H](NC(=O)c1nc[nH]c1C(=O)N1CCN(C(=O)OC(C)(C)C)CC1)C(=O)OCc1ccccc1 | 16µM* | 18µM* | -6% | -71* | -10%
COc1ccc(-c2cccc([C@H]3[C@@H]4C=CCC[C@@]4(C)C(=O)N3Cc3ccccc3)c2)cc1 | 16µM* | 23µM* | ? | -16 | ?
Cc1cccc(N2CCN(C(=O)c3cccc(-n4c(C)nc5cccnc54)c3)CC2)c1C | 5.8µM* | 7.3µM* | / | / | /
COc1ccc(CNC(=O)COC(=O)c2ccc(F)c(S(=O)(=O)N3CCCCC3)c2)cc1OC | 5% | -17% | 14% | 28 | 11%
O=C(NCc1ccccn1)c1cccc(NS(=O)(=O)c2ccc(Br)cc2)c1 | 4% | ? | 4%[9.24 µM] | 30 | 2%
Cc1csc2nc(COC(=O)c3cccc(NC(=O)COc4ccc(Cl)cc4)c3)cc(=O)n12 | -1% | -5% | / | / | /
COc1ccc(NS(=O)(=O)c2ccc(NC(=O)c3ccccn3)cc2)cc1 | ? | ? | -3% | 4 | -5%
CCc1ccc(NC(=O)Cn2c(=O)n(CCCCC(=O)NCCc3ccccc3)c(=O)c3ccccc32)cc1 | -12% | -12% | / | / | /
S=C1NC2=C(CCCC2=C2SCCS2)C(c2ccccc2)N1 (centres undefined) | 16µM* | -16% | -18% | -84* | -21%
COc1ccc(-c2cc(-c3ccc(O)cc3)nc(N)c2C#N)cc1 | 23µM* | ? | -11% | -12 | 0%
O=c1cnc2cnc(N3CCOCC3)nc2n1CCc1ccccc1 | 3% | 8% | / | / | /
CCOC(=O)c1c(NC(=O)c2ccncc2)sc(C)c1C | ? | ? | -2% | -2 | -15%
Cc1ccccc1N(CC(=O)NCCSc1ccccn1)S(=O)(=O)c1ccccc1 | ? | -5% | -2% | -3 | 10%
CCCCC[C@H](C)N1C[C@@H](COCc2ccccc2)Oc2cc(N3CC[C@H](N(C)C)C3)ccc2S1(=O)=O | ? | ? | ? | -50* | -25%
COC(=O)c1cc(NC(=O)c2cc(-c3ccc(C(F)(F)F)cc3)oc2C(F)(F)F)ccc1N1CCOCC1 | 21µM* | ? | -2% | 0 | -3%
Cc1ccc(C)c(N2N=C(C(=O)Nc3cccc(S(=O)(=O)N4CCCCC4)c3)CCC2=O)c1 | ? | ? | 2% | 0 | 2%
COc1ccc(C2CC2C(C)=O)cc1 (centres undefined) | -12% | -11% | 4% | 25 | 9%
Cc1ccccc1N1CCN(Cc2c(C#N)c3ccccc3n2C)CC1 | ? | 18µM* | 0% | 11 | 15%

Source: PubChem (National Center for Advancing Translational Sciences (NCATS))
